The source of these data is PubChem BioAssay (EPA / NIEHS).

Values joined by “and” are separate entries in the source; they are usually repeats but may differ in a detail not shown here. Identical values can stand only once. Results filed as inconclusive are left out. Where a structure was tested more than once in an assay, its records may differ in their call. Active and inactive are the calls of the source. How the source made its calls: active means hit-call score of the fitted dose curve at least 0.9, where 1 is the maximum; inconclusive means response in the unintended direction; inactive means score below 0.9.

zebrafish Estrogen Receptor (ER1), esr1 (gene 259252), sequence (P57717 whole entry, looked up): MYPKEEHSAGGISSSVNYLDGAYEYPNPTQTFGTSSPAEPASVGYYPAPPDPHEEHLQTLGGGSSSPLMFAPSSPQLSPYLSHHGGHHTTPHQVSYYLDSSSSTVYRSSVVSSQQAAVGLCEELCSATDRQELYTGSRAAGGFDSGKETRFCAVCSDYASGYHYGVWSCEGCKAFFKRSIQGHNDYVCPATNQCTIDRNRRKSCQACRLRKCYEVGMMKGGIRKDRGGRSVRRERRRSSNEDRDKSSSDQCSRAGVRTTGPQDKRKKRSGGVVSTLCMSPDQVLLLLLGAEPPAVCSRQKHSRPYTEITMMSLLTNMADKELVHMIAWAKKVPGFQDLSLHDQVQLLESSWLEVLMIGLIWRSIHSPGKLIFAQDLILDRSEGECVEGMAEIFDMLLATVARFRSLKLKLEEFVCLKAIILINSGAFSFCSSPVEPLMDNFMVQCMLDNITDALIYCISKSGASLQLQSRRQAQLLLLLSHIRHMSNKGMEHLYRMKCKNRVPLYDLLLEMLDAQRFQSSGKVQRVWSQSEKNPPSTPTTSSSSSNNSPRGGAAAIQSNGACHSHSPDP

This assay deals with zebrafish Estrogen Receptor (ER1), esr1 (gene 259252) (UniProt P57717). Description: ATG_zfER1_XSP2: Attagene TRANS-FACTORIAL Multi-Species (XSP2) HepG2 Assay for zebrafish Estrogen Receptor (ER1) (AID 2283816). The protocol:
ATG_XSP2_multi-species_TRANS is a cell-based, multiplexed assay created by modifying the existing Attagene TRANS-FACTORIAL system to include a panel of nuclear receptors from some or all the following species: human (Homo sapiens), mouse (Mus musculus), frog (Xenopus laevis), zebrafish (Danio rerio), chicken (Gallus gallus), and turtle (Chrysemys picta). The ECOTOX-FACTORIAL format uses HepG2, a human liver cell line, with measurements taken at 24 hours after chemical dosing in a 24-well plate. Xsp2 included 3 nM 6-alpha-fluorotestosterone and 1.5 nM norgestrel to stimulate the androgen receptor.ATG_zfER1_XSP2 is one of 29 assay components measured or calculated from the ATG_XSP2_multi-species_TRANS assay. It is designed to make measurements of mRNA induction, a form of inducible reporter, as detected with fluorescence intensity signals by Reverse transcription polymerase chain reaction (RT-PCR) and Capillary electrophoresis technology.The assay endpoint ATG_zfER1_XSP2 was analyzed in the positive analysis fitting direction relative to DMSO as the negative control and baseline of activity. Using a type of inducible reporter, measures of mRNA for gain-of-signal activity can be used to understand the reporter gene at the transcription factor-level as they relate to the gene ER. Furthermore, this assay endpoint can be referred to as a primary readout, because this assay has produced multiple assay endpoints where this one serves a reporter gene function. To generalize the intended target to other relatable targets, this assay endpoint is annotated to the nuclear receptor intended target family, where the subfamily is steroidal.
Human liver HepG2 cells are transiently transfected with multiple reporter transcription units (MRTUs) in 6-well plates using FuGene 6 reagent (Roche; 3 ml FuGene/1 mg DNA). The MRTU constructs are regulated by a cis-regulating element (promoter). […] A major difference between the CIS and TRANS system is that in CIS activities of endogenous TFs are measured, whereas the TRANS assay evaluates changes in activities of exogenous, chimeric NR-Gal4 proteins. […] At the end of 24 hour incubation, total RNA was isolated using TriZol reagent (Invitrogen). The isolated RNA is then reverse-transcribed using oligo(dT) primer and Mo-MLV reverse transcriptase (Invitrogen) with DNAse I (Ambion) treatment for 30 min. The one-tenth of the produced cDNA was amplified by PCR using Taq DNA polymerase (Invitrogen) and two reporter sequence-specific primers. The PCR products were fluorescently labeled by primer extension with 6-arboxyfluorescein (6-FAM) 5'-labeled reporter sequence-specific primer (2 min at 95 C, 20 s at 68 C and 10 min at 72 C) and these products were digested with 5U of HpaI (New England Biolabs) for 2h at 37 C. The fragments were purified using Qiaquick PCR columns (Qiagen), analyzed on an ABI 3130xL genetic analyzer (Applied Biosystems) with peak positions identified by using a set of X-rhodamine (ROX)-labeled MapMarker1000 molecular weight standards (BioVentures). The raw capillary electrophoresis data was processed using Attagraph software (Attagene).
As to `Oc1ccc2cc(SSc3ccc4cc(O)ccc4c3)ccc2c1`, the concentration at half-maximal activity (AC50) – broadly, the concentration giving half of the maximal activity seen – was 2.96 µM (active) and the result was inactive. Turning to `Clc1ccc(C(c2ccccc2Cl)C(Cl)Cl)cc1` (stereo not given), the AC50 was 4.61 µM (active) and 12.7 µM (active). Consider `BrCc1cccc(Oc2ccccc2)c1`, for which the AC50 is 100 µM (active) and the molecule was classed as inactive. On to `Cc1cc(=O)oc2cc(N(C)C)ccc12`, for which the molecule was classed as inactive. On to `CCCCC(CC)COC(=O)c1ccc(O)cc1` (stereo not given), for which the AC50 is 52.2 µM (active). `OCc1cccc(Oc2ccccc2)c1`: the AC50 was 37.7 µM (active) and the molecule was called inactive.

Turning to `O=c1c(O)c(-c2ccc(O)cc2)oc2cc(O)cc(O)c12`, the AC50 is 1.68 µM (active) and 954 nM (active).
